# Measurements taken from PubChem BioAssay (Tox21).
# A number with no mark means an inactive call. Inconclusive results are not listed. Entries that show only a call come without a potency. Active and inactive are the calls of the source. Unless noted, calls come from the whole dose curve.
# Columns and labels:
# [1] = Nuclear factor erythroid 2-related factor 2/antioxidant responsive element (Nrf2/ARE) small molecule agonists: qHTS cell viability counter screen in human keratinocytes (AID 1919968; active = well fitted curve in the direction sought with a large enough effect in the repeat runs; an effect the other way counts as inactive or inconclusive; note: nearly all actives have a fitted effect of over 55% in size)
# Procedure, shortened: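 Parallel cytotoxicity read: KeratinoSens HaCaT cells, compound treatment 23 h, viability by CellTiter-Fluor fluorescence 1 h post-reagent.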
# [2] = Nuclear factor erythroid 2-related factor 2/antioxidant responsive element (Nrf2/ARE) small molecule agonists: luciferase reporter gene qHTS assay in human keratinocytes (AID 1919969); note: nearly all actives have a fitted effect of over 35% in size; note: potency is the fitted concentration of half-maximal effect
# [3] = target: Gonadotropin-releasing hormone receptor (Homo sapiens) (UniProt P30968); assay: Human gonadotropin-releasing hormone receptor (GnRHR) small molecule agonists, calcium flux assay in GnRHR-HEK293 cells (AID 1920063); note: nearly all actives have a fitted effect of over 35% in size
# Gonadotropin-releasing hormone receptor (Homo sapiens), sequence (P30968 whole entry, looked up): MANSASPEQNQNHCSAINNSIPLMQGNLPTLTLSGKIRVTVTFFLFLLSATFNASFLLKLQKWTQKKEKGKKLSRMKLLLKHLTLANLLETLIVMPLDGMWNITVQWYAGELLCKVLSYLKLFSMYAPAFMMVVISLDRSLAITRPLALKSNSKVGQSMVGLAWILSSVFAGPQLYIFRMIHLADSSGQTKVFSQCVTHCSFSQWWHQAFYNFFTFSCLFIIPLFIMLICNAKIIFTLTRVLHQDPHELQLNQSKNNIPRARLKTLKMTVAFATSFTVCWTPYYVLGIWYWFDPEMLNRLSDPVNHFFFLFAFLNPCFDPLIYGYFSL
# Procedure, shortened: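 Calcium flux, agonist mode, human GnRHR stably integrated in HEK293; dye 1 h at 37 C before compound; Ex/Em=480/540 kinetic read, 3 min; 15 concentrations, triplicate.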
# [4] = target: KiSS-1 receptor (Homo sapiens) (UniProt Q969F8); assay: Human kisspeptin (KISS1R) small molecule agonists, calcium flux assay in KISS1R-HEK293 cells (AID 1920064; active = well fitted curve in the direction sought with a large enough effect in the repeat runs; an effect the other way counts as inactive or inconclusive)
# KiSS-1 receptor (Homo sapiens), sequence (Q969F8 whole entry, looked up): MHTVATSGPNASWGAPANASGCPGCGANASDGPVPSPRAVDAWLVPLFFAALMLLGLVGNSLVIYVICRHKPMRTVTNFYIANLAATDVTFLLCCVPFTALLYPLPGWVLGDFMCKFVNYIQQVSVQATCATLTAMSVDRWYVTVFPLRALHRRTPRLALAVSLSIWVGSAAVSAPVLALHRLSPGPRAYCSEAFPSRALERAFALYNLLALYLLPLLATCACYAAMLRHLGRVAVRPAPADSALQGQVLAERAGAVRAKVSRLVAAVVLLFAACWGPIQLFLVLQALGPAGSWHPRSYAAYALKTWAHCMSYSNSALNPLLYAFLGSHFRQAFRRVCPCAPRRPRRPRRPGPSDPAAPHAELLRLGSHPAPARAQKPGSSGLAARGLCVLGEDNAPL
# Procedure, shortened: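 Triplicate 15-concentration series were applied to dye-loaded human KISS1R HEK293 cells, and agonist-evoked calcium fluorescence was captured for 3 min.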
# [5] = G protein-coupled receptor (GPCR) small molecule agonists, calcium flux assay: HEK293 wild type cell line counter screen (AID 1920065)
# Procedure, shortened: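 Non-specific calcium responders were flagged by adding DMSO-dissolved compounds to dye-loaded cells and reading 480/540 nm fluorescence each second for 3 min; ATP served as positive control.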
# [6] = p53 small molecule agonists, cell-based qHTS assay with human liver microsomes (AID 1963577);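 note: p53 response element beta-lactamase reporter cells with liver microsomes plus NADPH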
# Procedure, shortened: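 Reporter activation was measured by LiveBLAzer fluorescence intensity in p53RE-bla cells, which had been exposed to compounds for 16 h at 37 C alongside 0.5 mg/mL human liver microsomes and 0.5 mg/mL NADPH (final concentrations).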
# [7] = p53 small molecule agonists, cell-based qHTS assay with rat liver microsomes (AID 1963578)
# Procedure, shortened: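 Compound in DMSO added to p53RE-bla cells 5 h post-plating; rat microsomes/NADPH 0.5 mg/mL final; 16 h, 37 C; LiveBLAzer 2 h RT.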
# [8] = p53 small molecule agonists, cell-based qHTS assay with human liver microsomes: qHTS cell viability counter screen (AID 1963579); note: nearly all actives have a fitted effect of over 45% in size
# Procedure, shortened: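 HLM-supplemented (0.5 mg/mL final) and NADPH-supplemented (0.5 mg/mL final) p53RE-bla cultures, 4,000 cells per well, were dosed with compounds in DMSO for 16 h at 37 C; luminescent ATP detection (CellTiter-Glo, 30 min, room temperature) quantified surviving cells.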
# [9] = p53 small molecule agonists, cell-based qHTS assay with rat liver microsomes: qHTS cell viability counter screen (AID 1963580); note: nearly all actives have a fitted effect of over 45% in size
# Procedure, shortened: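 Cytotoxicity counter screen: intracellular ATP read by CellTiter-Glo luminescence in the p53 reporter wells. HCT-116 p53RE-bla cells were treated for 16 h at 37 C alongside rat liver microsomes and NADPH, each 0.5 mg/mL final.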
# [10] = p53 small molecule agonists, cell-based qHTS assay: qHTS cell viability counter screen (AID 1963581); note: nearly all actives have a fitted effect of over 45% in size
# Procedure, shortened: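 Multiplexed with the reporter read, a CellTiter-Glo step (30 min, room temperature) gauges ATP-based viability of HCT-116 p53RE-bla cells after 16 h compound incubation at 37 C.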
# [11] = p53 small molecule agonists, cell-based qHTS assay (AID 1963582; active = well fitted activation curve with a large enough effect in the signal ratio in the repeat runs, not every such curve was filed as active; the % refers to the signal ratio)
# Procedure, shortened: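 Beta-lactamase reporter cells (p53RE-bla) treated with compounds for 16 h at 37 C; FRET substrate, 2 h, room temperature; fluorescence intensity.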
# [12] = target: 5-hydroxytryptamine receptor 2A (Homo sapiens) (UniProt P28223); assay: 5-hydroxytryptamine receptor 2A (HTR2A) small molecule agonists, cell-based qHTS assay (AID 1963587); note: nearly all actives have a fitted effect of over 30% in size
# 5-hydroxytryptamine receptor 2A (Homo sapiens), sequence (P28223 whole entry, looked up): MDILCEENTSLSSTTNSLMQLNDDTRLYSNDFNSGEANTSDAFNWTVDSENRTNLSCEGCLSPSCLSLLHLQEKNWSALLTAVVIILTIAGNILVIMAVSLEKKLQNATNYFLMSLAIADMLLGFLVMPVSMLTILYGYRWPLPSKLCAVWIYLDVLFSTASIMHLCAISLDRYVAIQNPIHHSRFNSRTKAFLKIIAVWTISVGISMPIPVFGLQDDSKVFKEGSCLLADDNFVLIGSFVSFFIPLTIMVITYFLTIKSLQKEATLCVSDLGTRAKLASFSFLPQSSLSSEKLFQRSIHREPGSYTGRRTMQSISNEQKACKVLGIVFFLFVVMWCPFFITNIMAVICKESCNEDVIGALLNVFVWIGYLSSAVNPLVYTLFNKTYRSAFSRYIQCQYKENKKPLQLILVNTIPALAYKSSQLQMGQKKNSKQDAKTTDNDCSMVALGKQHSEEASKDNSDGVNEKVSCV
# Procedure, shortened: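 Kinetic calcium-flux fluorescence (2 min, 1 sec intervals) after compound addition in agonist mode. HTR2A-CHO cells were cultured 18 h, then dye-loaded 1 h at 37 C.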
# [13] = target: Muscarinic acetylcholine receptor M1 (Homo sapiens) (UniProt P11229); assay: Cholinergic receptor muscarinic 1 (CHRM1) small molecule antagonists, cell-based qHTS assay (AID 1963588); note: nearly all actives have a fitted effect of over 40% in size
# Muscarinic acetylcholine receptor M1 (Homo sapiens), sequence (P11229 whole entry, looked up): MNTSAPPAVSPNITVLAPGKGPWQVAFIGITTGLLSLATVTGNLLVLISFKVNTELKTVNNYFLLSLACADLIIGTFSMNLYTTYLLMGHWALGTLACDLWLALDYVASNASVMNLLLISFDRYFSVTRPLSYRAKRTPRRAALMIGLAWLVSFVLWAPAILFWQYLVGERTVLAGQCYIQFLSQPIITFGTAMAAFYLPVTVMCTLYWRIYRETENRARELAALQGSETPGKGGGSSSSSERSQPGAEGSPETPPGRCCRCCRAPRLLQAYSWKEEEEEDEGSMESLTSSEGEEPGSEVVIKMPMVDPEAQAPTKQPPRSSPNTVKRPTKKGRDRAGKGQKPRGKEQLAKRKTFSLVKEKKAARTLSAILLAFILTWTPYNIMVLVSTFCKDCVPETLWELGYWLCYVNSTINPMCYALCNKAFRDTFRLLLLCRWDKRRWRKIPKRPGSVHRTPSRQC
# Procedure, shortened: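 Compounds were tested at 15 concentrations in three independent runs. Dye-loaded CHRM1-CHO cells were exposed 5 min at room temperature before stimulation by acetylcholine added at 50nM. Intracellular calcium was read kinetically on FDSS for 3 min.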
# [14] = target: Muscarinic acetylcholine receptor M1 (Homo sapiens) (UniProt P11229); assay: Cholinergic receptor muscarinic 1 (CHRM1) small molecule agonists, cell-based qHTS assay (AID 1963589); note: nearly all actives have a fitted effect of over 35% in size
# Procedure, shortened: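 qHTS, 15-point titration, 3 independent runs: compounds pin-transferred onto dye-loaded CHRM1-CHO cells (human M1), calcium fluorescence followed every second to detect agonism.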
# [15] = target: Beta-2 adrenergic receptor (Homo sapiens) (UniProt P07550); assay: Adrenergic beta2 receptor (ADRB2) small molecule antagonists, cell-based qHTS assay (AID 1963592); note: nearly all actives have a fitted effect of over 50% in size; note: potency is the fitted concentration of half-maximal effect
# Beta-2 adrenergic receptor (Homo sapiens), sequence (P07550 whole entry, looked up): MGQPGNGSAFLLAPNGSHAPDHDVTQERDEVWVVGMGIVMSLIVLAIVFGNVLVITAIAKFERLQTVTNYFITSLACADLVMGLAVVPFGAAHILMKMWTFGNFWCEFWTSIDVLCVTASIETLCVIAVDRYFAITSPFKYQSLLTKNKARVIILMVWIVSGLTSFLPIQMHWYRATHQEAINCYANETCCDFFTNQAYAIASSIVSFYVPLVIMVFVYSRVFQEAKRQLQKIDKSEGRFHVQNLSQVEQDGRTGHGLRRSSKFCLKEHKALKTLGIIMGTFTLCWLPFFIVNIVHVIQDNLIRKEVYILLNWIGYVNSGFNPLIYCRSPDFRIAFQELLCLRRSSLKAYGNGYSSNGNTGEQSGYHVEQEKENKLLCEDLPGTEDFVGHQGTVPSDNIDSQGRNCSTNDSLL
# Procedure, shortened: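 Assay format: CHO-ADRB2 cells, 18-20hr seeding at 37C/5% CO2, then compound plus 1nM isoproterenol agonist mix for 0.5hr RT. Homogeneous time-resolved fluorescence cAMP detection after 1hr, expressed as 665/615 nm ratio.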
# [16] = target: D(2) dopamine receptor (Homo sapiens) (UniProt P14416); assay: Dopamine D2 receptor (DRD2) small molecule agonists, cell-based qHTS assay (AID 1963594); note: nearly all actives have a fitted effect of over 35% in size; note: potency is the fitted concentration of half-maximal effect
# D(2) dopamine receptor (Homo sapiens), sequence (P14416 whole entry, looked up): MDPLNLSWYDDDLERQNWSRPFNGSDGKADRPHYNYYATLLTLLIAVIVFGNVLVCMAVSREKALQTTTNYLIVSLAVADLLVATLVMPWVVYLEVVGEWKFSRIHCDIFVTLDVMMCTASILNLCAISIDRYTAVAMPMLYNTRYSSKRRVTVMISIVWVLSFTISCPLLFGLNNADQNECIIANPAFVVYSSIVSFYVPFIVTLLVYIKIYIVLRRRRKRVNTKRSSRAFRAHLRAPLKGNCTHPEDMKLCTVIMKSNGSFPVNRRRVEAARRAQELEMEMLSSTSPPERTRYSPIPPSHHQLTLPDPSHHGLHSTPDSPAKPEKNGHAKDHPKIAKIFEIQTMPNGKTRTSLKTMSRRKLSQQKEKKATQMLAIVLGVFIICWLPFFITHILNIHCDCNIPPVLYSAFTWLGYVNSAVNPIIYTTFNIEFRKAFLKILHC
# Procedure, shortened: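 cAMP accumulation in DRD2-HEK293 cells measured by HTRF after 1 h detection; compounds added 10 min before NKH477 (200nM […]) forskolin-analogue stimulation, 30 min at room temperature, with Ro20-1724 present at 0.1 mM final.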
# [17] = target: D(2) dopamine receptor (Homo sapiens) (UniProt P14416); assay: Dopamine D2 receptor (DRD2) small molecule antagonists, cell-based qHTS assay (AID 1963595; active = well fitted inhibition curve with a large enough effect in the signal ratio in the repeat runs, with a control signal flat; the % refers to the signal ratio)
# Procedure, shortened: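 Antagonism was scored as restored cAMP in HEK293-DRD2 cells. These cells were stimulated with 200 nM NKH477 and 12 nM quinpirole for 30 min at room temperature, in the presence of 0.1 mM Ro20-1724.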
# [18] = target: 5-hydroxytryptamine receptor 2A (Homo sapiens) (UniProt P28223); assay: 5-hydroxytryptamine receptor 2A (HTR2A) small molecule antagonists, cell-based qHTS assay (AID 1963586); note: nearly all actives have a fitted effect of over 45% in size; note: potency is the fitted concentration of half-maximal effect
# Procedure, shortened: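 CHO cells stably expressing human HTR2A were plated for 18 h at 37 C, then loaded with calcium dye for 1 h. Compounds were preincubated 5 min at room temperature before DOI (4 nM solution) was added. Kinetic fluorescence was read for 3 min.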
# [19] = cAMP Responsive Elements (CRE) small molecule antagonists, cell-based qHTS assay (AID 1963591; active = well fitted inhibition curve with a large enough effect in the signal ratio in the repeat runs, not every such curve was filed as active; the % refers to the signal ratio)
# Procedure, shortened: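 Fluorescence intensity from cleaved LiveBLAzer B/G substrate (2 h, room temperature) quantified CRE-bla activity in HEK 293T cells exposed 3 h to compound with 0.25 uM final NKH477.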
Structure (SMILES),Potency [1],Potency [2],Potency [3],Potency [4],Potency [5],Potency [6],Potency [7],Potency [8],Potency [9],Potency [10],Potency [11],Potency [12],Potency [13],Potency [14],Potency [15],Potency [16],Potency [17],Potency [18],Potency [19]
Cc1nnc2n1-c1sc(CCC(=O)N3CCOCC3)cc1C(c1ccccc1Cl)=NC2,inactive,inactive,inactive,inactive,inactive,inactive,inactive,inactive,inactive,inactive,inactive,inactive,inactive,inactive,29.8 µM (active),inactive,inactive,,
CCCC[P+](CC)(CCCC)CCCC (tested in a mixture with another compound),inactive,inactive,inactive,inactive,inactive,inactive,inactive,inactive,inactive,inactive,inactive,,inactive,inactive,inactive,inactive,inactive,inactive,
N#CCCl,inactive,inactive,inactive,inactive,inactive,inactive,inactive,inactive,inactive,inactive,inactive,inactive,inactive,inactive,inactive,inactive,inactive,inactive,
O=C(O)c1ccc2[nH]cc(CCCCN3CC=C(c4ccccc4)CC3)c2c1,inactive,inactive,inactive,inactive,inactive,inactive,inactive,inactive,inactive,inactive,inactive,inactive,inactive,,inactive,0.0084 µM (active),inactive,,
CC1(C)[C@H](/C=C2\CCSC2=O)[C@@H]1C(=O)OCc1coc(Cc2ccccc2)c1,inactive,61.1 µM (active),inactive,inactive,inactive,inactive,inactive,inactive,inactive,inactive,inactive,inactive,inactive,inactive,inactive,inactive,inactive,2.65 µM (active),
CNNC,inactive,inactive,inactive,inactive,inactive,inactive,inactive,inactive,inactive,inactive,inactive,inactive,inactive,inactive,inactive,inactive,inactive,inactive,
COc1ccc(-c2ccccc2)cc1NNC(=O)OC(C)C,inactive,inactive,inactive,inactive,inactive,inactive,inactive,inactive,inactive,inactive,inactive,inactive,inactive,inactive,inactive,,inactive,inactive,inactive
